Shown are actives, neighbours in structure and some others; about 3% of the full set was active somewhere.
MITF act – activators of MITF-driven TRPM1 promoter reporter, primary screen, cell-based, SK-MEL-5, luciferase, single point; SK-MEL-5 TRPM1-promoter luciferase, 24 h; % of positive control, neutral wells = 0; activation, % at 12.5 µM; 300,000 compounds, 0.75% hits; AID 588334, 2011;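 active = mean activation of at least 80% with every replicate also reaching 80%; inconclusive = mean reaches 80% but some replicate falls short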;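 also: 0% = neutral control wells and 100% = parthenolide positive control wells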
TROY NFkB inh – inhibitors of TROY-driven NF-kB signaling, primary screen, Q293 LMP1-TROYcd cells, NF-kB luciferase, uHTS; Q293 LMP1-TROYcd NF-kB luciferase reporter, 4 h; inhibition, % at 10 µM; 360,000 compounds, 0.98% hits;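 active = compounds whose plate-normalised and pattern-corrected inhibition of the luciferase reporter signal at the single screening dose is 50% or more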
TRPM1 prom inh – inhibitors of MITF-dependent TRPM1 promoter reporter, primary screen, cell-based, SK-MEL-5, single point, luciferase | SK-MEL-5 TRPM1 promoter luciferase, 24 h | inhibition, % at 12.5 µM | 330,000 compounds, 0.83% hits;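 active = mean inhibition across replicates of 60% or more, whatever share of single replicates reaches that level; inconclusive = some that reach 60%, reason not given; inactive = mean inhibition across replicates below 60%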
EBV LMP1 NFkB – EBV LMP1-driven NF-kappaB luciferase reporter inhibitors, primary screen, cell-based, luminescence, single point. LMP1-induced NF-kappaB luciferase reporter cells. inhibition, % at 12.5 µM. 350,000 compounds, 0.69% hits. AID 504558, 2011; in the data active = inhibition above about 41%; inconclusive = no clear call, values can overlap the other calls;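 also: 0% = neutral control wells and 100% = reference inhibitor control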
TWEAK Fn14 block – inhibitors of TWEAK-Fn14 signaling, primary screen, luciferase reporter cells, uHTS; TWEAK-stimulated Fn14 reporter cells, luciferase luminescence, 8 h; inhibition, % at 10 µM; 360,000 compounds, 2% hits; AID 1159606, 2016; in the data active = inhibition above about 50%
LGR2 antag – inhibitors of bursicon-induced LGR2 CRE-luciferase signal, primary screen, cell-based, HEK293, CRE-luciferase reporter, bursicon stimulation. inhibition, % at 9.99 µM. 380,000 compounds, 0.35% hits. bursicon-stimulated, 4 h. Drosophila bursicon receptor LGR2 (rickets);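 active = drop in luminescence signal, shown as inhibition above about 50% in the replicate tests, limit read from the data, passing the limit was not always enough; inconclusive = probably only some replicates passing the limit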;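 also: agonist challenge used bursicon conditioned medium at about half maximal strength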
An asterisk follows results filed as active; u = inconclusive; x = not tested or not shown.

SMILES	MITF act	TROY NFkB inh	TRPM1 prom inh	EBV LMP1 NFkB	TWEAK Fn14 block	LGR2 antag
C[C@H]1CN([C@@H](C)CO)C(=O)c2cccc(NC(=O)c3cnccn3)c2O[C@H]1CN(C)C(=O)Nc1ccc(C(F)(F)F)cc1	x	x	x	x	x	3
Cc1cccc(OCCN2CSC(=S)N(C)C2)c1	-22	-8	21	25	0	x
CC(=O)CCc1ccc(OCC(O)CNCCOc2ccc(C)cc2)cc1 (stereo unspecified)	-2	-5	-1	6	12	-12
O=C(O)c1ccc(-n2cccc2/C=C2/NC(=O)N(c3ccccc3)C2=O)cc1	6	68*	-6	-3	-18	11
CC1=C(C)C(=O)C(CCCCC#CCCCC#CCO)=C(C)C1=O	-33	10	32	43*	24	x
O=C(C[C@@H]1C[C@@H]2c3cc(NC(=O)NC4CCCC4)ccc3O[C@@H]2[C@H](CO)O1)NCc1ccncc1	x	x	x	x	x	20
CC(=O)Nc1ccc(NC(=O)COc2ccc3c(c2)CCC3)cc1	5	-12	-8	-8	-2	-31
C[C@@H]1CCCCO[C@@H](CN(C)CC2CCCCC2)[C@@H](C)CN([C@@H](C)CO)C(=O)c2cc(NS(=O)(=O)c3ccccc3)ccc2O1	x	x	x	x	x	-5
C[C@@H]1CCCCO[C@H](CN(C)S(=O)(=O)c2ccccc2)[C@@H](C)CN([C@@H](C)CO)C(=O)c2cc(NC(=O)NC3CCCCC3)ccc2O1	x	x	x	x	x	14
CC1C/C(=C/c2ccccn2)C(=O)/C(=C/c2ccccn2)C1 (stereo unspecified)	-100	3	100*	90*	64*	x
Cc1ccc(C(=O)Oc2cc(N)n(S(=O)(=O)c3ccc(F)cc3)n2)cc1	-10	44	7	-2	79*	2
Cc1cc(S(=O)(=O)NCc2ccccc2)ccc1OCC(=O)NCc1ccccn1	-4	-15	-1	2	31	14
Brc1ccccc1OCCCn1cnc2ccccc21	92*	-85	-89	-7	-13	x
N#Cc1ccc(/C=C/C(=O)c2cccnc2)cc1	-22	40	20	6	-1	81*
Cc1nc(C(=O)O)cc2c1[nH]c1ccccc12	-5	-4	8	1	0	17
COc1ccc(NS(=O)(=O)c2cccc(NC(=O)c3ccc(Cl)nc3)c2)cc1	-12	27	17	10	70*	20
O=C(C[C@H]1C=C[C@@H](NC(=O)Nc2ccc3c(c2)OCO3)[C@H](CO)O1)NCc1ccc(Cl)cc1	x	x	x	x	x	-9
COc1cc(C(=O)N/N=C/c2coc3ccc(Cl)cc3c2=O)ccc1O	5	25	-6	11	43	7
CCC(=O)NC[C@H]1[C@@H](c2ccc(-c3ccccc3)cc2)[C@@H](CO)N1C(=O)C1CC1	x	x	x	x	x	15
O=C(COC(=O)c1ccc2c(c1)OCCO2)NCCC1=CCCCC1	x	37	-4	-7	96*	x
COc1ccc2c3c([nH]c2c1)[C@@H](CO)N(Cc1ccccc1)CC31CN(C)C1	x	x	x	x	x	7
Cc1cccc(/C=C(\c2nc3ccccc3[nH]2)S(=O)(=O)c2ccccc2)c1	-85	10	86*	10	75*	u
O=C(c1cccc(F)c1)N1CC2(C1)[C@H](c1ccccc1)[C@H](CO)N2C(=O)C1CC1	x	x	x	x	x	-14
C[C@@H]1CN([C@@H](C)CO)C(=O)c2cc(NS(=O)(=O)c3cccs3)ccc2O[C@@H](C)CCCCO[C@@H]1CN(C)Cc1ccc(C(F)(F)F)cc1	x	x	x	x	x	10
N=c1c(C(=O)NCC2CCCO2)cc2c(=O)n3ccccc3nc2n1Cc1ccco1 (stereo unspecified)	11	0	-12	6	20	-2
COc1cccc(/C=C2\Oc3ccc(O)cc3C2=O)c1O	16	-6	-17	7	-29	66*
Cc1cc(C(=O)COC(=O)c2cccnc2Cl)c(C)n1CC1CCCO1 (stereo unspecified)	-57	88*	58	65*	99*	x
CC(C)(C)n1ncc2c(=O)n(CC(=O)NCc3ccccc3)cnc21	8	45	-9	20	84*	x
CCOc1ccccc1N(CC(=O)N1CCCC1)S(C)(=O)=O	-3	6	3	49*	11	2
